Data taken from PubChem BioAssay AID504660 (National Center for Advancing Translational Sciences (NCATS), 2011).
Out of some 360,000 compounds screened, about 3,700 (1%) were called active. The list comes from a sample in which actives are over-represented; it also holds similar structures and randomly drawn compounds. Unmarked numbers belong to inactive results. Cut-off read from the data, not from the text of the source: active = activation above about 30%; inactive = the rest.

The molecules below were run against D(1A) dopamine receptor (Homo sapiens) (UniProt P21728) (assay: Allosteric Agonists of the Human D1 Dopamine Receptor: qHTS). Conditions: HEK293 T-REx D1 cells, calcium flux, agonist mode; at 2 µM; active compounds read high.
In short: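 Tetracycline-induced HEK293 TREx D1 cells, force-coupled to calcium signalling, were dye-loaded with a no-wash calcium kit. Compound was pin-added after a 10 s baseline. Fluorescence was read kinetically at 1 cycle/s for 180 s, with calcium rises flagged as agonism.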
Note: 0% is about no effect.

D(1A) dopamine receptor (Homo sapiens), sequence (P21728 whole entry, looked up): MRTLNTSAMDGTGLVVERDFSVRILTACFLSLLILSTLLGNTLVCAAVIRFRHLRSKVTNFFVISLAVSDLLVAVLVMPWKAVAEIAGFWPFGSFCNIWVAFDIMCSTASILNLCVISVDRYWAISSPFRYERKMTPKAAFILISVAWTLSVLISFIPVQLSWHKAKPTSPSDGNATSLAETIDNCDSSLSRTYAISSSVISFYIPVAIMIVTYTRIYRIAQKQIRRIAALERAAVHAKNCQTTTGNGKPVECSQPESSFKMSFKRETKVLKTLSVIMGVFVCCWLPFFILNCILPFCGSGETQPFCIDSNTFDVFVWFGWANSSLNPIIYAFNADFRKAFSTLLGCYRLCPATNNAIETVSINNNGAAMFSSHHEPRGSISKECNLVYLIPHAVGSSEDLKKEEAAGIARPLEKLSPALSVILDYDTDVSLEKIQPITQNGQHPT

SMILES | activation
CCCn1c(NCc2ccc(N(CC)CC)cc2)nc2ccccc21 | 15.4%
Cc1ccc(NC(=O)c2oc3ccccc3c2NC(=O)Cc2cccs2)cc1 | 5.67%
CCc1ccc(NC(=O)Cn2nnc(C(=O)NCc3ccc4c(c3)OCO4)c2N)cc1 | 0.807%
O=C(NCCCO)c1nn(-c2ccc(Cl)cc2)nc1CO | -0.511%
CCOc1ccc2nc(N3CCCC(C(=O)Nc4cc(C)ccc4C)C3)sc2c1 (configuration not stated) | -0.891%
CCOC(=O)c1c(NC(=O)NC(C)(C)C)sc2c1CCN(C)C2 | 3.08%
O=C(Cc1ccc(S(=O)(=O)N2CCOCC2)s1)NCCC(c1ccccc1)c1ccccc1 | 2.27%
COc1ccccc1Nc1cc(C(=O)NCCCN(C)C2CCCCC2)c2ccccc2n1 | 183% (active)
Cc1ccc(Cl)cc1NC(=O)CCC(=O)N1CC(C)Sc2ccccc21 (configuration not stated) | 0.39%
O=C(/C=C/c1ccccc1)Nc1cc(-c2nc3cc(Cl)ccc3o2)ccc1Cl | -1.26%
O=C(CCS(=O)(=O)c1ccccc1)N(Cc1cccnc1)c1nc2c(F)cccc2s1 | 7.8%
O=C(Nc1nccs1)C1CCCN1S(=O)(=O)c1cccc2cccnc12 (configuration not stated) | 0.517%
COc1cc(OC)c(NC(=O)C2CCCN2C(=O)OCc2ccccc2)cc1Cl (configuration not stated) | -0.285%
Cc1ccc(C)c(N2C(=O)N(Cc3c(F)cccc3Cl)c3ccccc3S2(=O)=O)c1 | 5.6%
COc1ccc(S(=O)(=O)NCc2cccn2Cc2cccc(C)c2)cc1Cl | 33.8% (active)
COc1cccc(NC(=O)N2CCN(C(=O)c3nsc4ccccc34)CC2)c1 | 10.2%
Cc1cccc(-n2c(SCC(N)=O)nc3c(oc4ccccc43)c2=O)c1 | -1.27%
COc1ccc(Cl)cc1S(=O)(=O)Nc1cccc(C(=O)O)c1 | 2.88%
CCC1CN(S(=O)(=O)c2cc(-c3cc(C)no3)ccc2C)c2cc(C)ccc2O1 (configuration not stated) | 8.44%
CCOc1ccc(NC(=O)c2c(NC(=O)Cc3ccccc3)sc3c2CCC(C)C3)cc1 (configuration not stated) | -0.648%
COc1cc(/C=C2/SC(=S)N(Cc3ccccc3)C2=O)cc(OC)c1O | 61.8% (active)
O=C(CCCCn1c(=O)c2ccccc2n(CC(=O)Nc2cccc(C(F)(F)F)c2)c1=O)NCc1ccc2c(c1)OCO2 | 4.77%

SMILES | activation
COc1ccc(NC(=O)c2ccc3oc(=O)c(S(=O)(=O)c4ccc(F)cc4)cc3c2)c(OC)c1 | -0.0208%
Cc1ccccc1CSc1nnc(-c2ccccc2)c(=O)[nH]1 | 0.158%
COC(=O)c1cccc(NC(=O)CSc2nc(C)cc(=O)[nH]2)c1 | 1.14%
Fc1ccccc1Cn1cnc(NC(=S)NCCc2ccccc2)n1 | 1.4%
CCc1c(C)sc(NC(=O)c2ccc(Br)o2)c1C(=O)OC | 32.9% (active)
CC(=O)NC(=S)NNC(=O)c1ccc(Br)cc1 | 0.645%
Cc1cc(OCC(=O)Nc2ncn[nH]2)c(C)c(C)c1Br | 1.36%
Cc1ccc(NC(=O)c2cn3c4c(ccc(Cl)c4c2=O)OC(C)C3)cc1C (configuration not stated) | 2.01%
Cc1ccc(C(=O)NCCSc2c(C)[nH]c3ccccc23)cc1C | 2.99%
COc1ccc(-c2noc(CSc3nc4ccc(C)cc4[nH]3)n2)cc1 | 5.23%
O=C(CCc1cn(Cc2ccc(F)cc2)c2ccccc12)NC1CCCCC1 | 4.91%
Fc1cnc(N2CCOCC2)nc1NCc1ccccc1 | 1.23%
O=C(O)CCC(=O)Nc1ccc(N2CCOCC2)cc1 | 4.21%
CCOC(=O)CC1C(=O)NCCN1c1nc2c(C)cccn2c(=O)c1/C=C1\SC(=S)N(C(C)CC)C1=O (configuration not stated) | 265% (active)
CCN(CC(=O)Nc1ccc2c(c1)OCO2)S(=O)(=O)c1ccccc1 | 2.93%
CCCCCN(C(=O)NC(=O)Nc1ccccc1C)S(C)(=O)=O | 4.03%
O=C(Cc1ccc(Cl)cc1)NC(=S)Nc1ccccc1O | 35.4% (active)
COc1cccc(C(=O)Nc2ccc(-c3cc(C(F)(F)F)nn3-c3ccccc3)cc2)c1 | 2.16%
Cc1ccc2sc(N(Cc3cccnc3)C(=O)C3COc4ccccc4O3)nc2c1C (configuration not stated) | 20.1%
NC(=O)C1=C[C@@H](c2csc3ccccc23)C[C@@H](OCc2ccc(CO)cc2)O1 | 11.8%
CC(C)OCCCn1c(SCC(=O)c2ccccc2)nc2c(sc3ccccc32)c1=O | -1.31%
Cc1ccc(NC(=O)CSc2nc3c(c(=O)[nH]2)CN(Cc2ccc4c(c2)OCO4)CC3)cc1C | 2.15%

SMILES | activation
NC(=O)C1=C[C@H](c2csc3ccccc23)C[C@H](OCc2ccc(CO)cc2)O1 | 203% (active)
COc1ccc(C(=O)CN2C(=O)NC(C)(c3ccc(C)cc3)C2=O)cc1OC (configuration not stated) | 26.6%
O=S(=O)(NCC1CC1)c1ccc(F)c(Cl)c1 | 0.965%
COc1ccccc1NC(=O)c1sc2nc(C)c(C(=O)Nc3ccc(Cl)cc3)c(-c3ccc(Br)cc3)c2c1N | 48.4% (active)
Cc1sc(C2C(C#N)=C(N)N(c3cccc(Cl)c3)C3=C2C(=O)CCC3)cc1CN1CCOCC1 (configuration not stated) | -0.583%
CC(C)(C)NCCCOc1ccc(Cl)cc1C(C)(C)C | 59.2% (active)
COc1ccc(-n2c(=O)c3sc4ccccc4c3n(CC(=O)Nc3cccc(C)c3)c2=O)cc1 | 8.8%
CSc1nc(-c2ccc(F)cc2)nc2c1Cc1c(CO)cnc(C)c1O2 | 1.34%
CSc1ncc(Cl)c(C(=O)Nc2ccc(S(=O)(=O)N3CCCC(C)C3)cc2)n1 (configuration not stated) | 3.25%
Cc1ccc(C(=O)N/C(=C/c2ccco2)C(=O)NCCc2c[nH]c3ccccc23)cc1C | 2.88%
COc1cc(C(=O)NCc2ccncc2)cc(Br)c1OCc1ccccc1 | 62.9% (active)
Cc1ccccc1-n1c(C)cc(/C=N/NC(=O)c2ccc(CN3CCOCC3)cc2)c1C | 9.59%
O=C(CCc1ccccc1)Nc1ncc([N+](=O)[O-])s1 | 30.3% (active)
CCOC(=O)c1oc2ccc(S(=O)(=O)n3nc(-c4ccccc4OC)cc3N)cc2c1C | 4.93%
Cc1nn(C)cc1N1C(=O)c2cccc3c(N)ccc(c23)C1=O | 244% (active)
COc1cccc(N2C(=O)CN(Cc3ccccc3)C2=S)c1 | 2.26%
CC(=O)c1ccc(OCC(O)CN2CCN(S(=O)(=O)c3cccc(Br)c3)CC2)cc1 (configuration not stated) | 0.785%
O=C(NC1CC(=O)N(c2ccccc2)C1)c1ccco1 (configuration not stated) | 2.23%
c1ccc2cc(OCCN3CCCC3)ccc2c1 | 5.59%
COc1ccc(CNC(=O)c2ccc(NC(=O)N3CC4CCCN4c4ccccc43)cc2)cc1 (configuration not stated) | 0.101%
Cc1cccc(NC(=O)Cn2c(C(F)(F)F)nc3ccccc32)c1C | 2.74%
CCOC(=O)c1cc2ccccc2nc1C | 31.8% (active)

SMILES | activation
Cc1ccc(Cn2c(=O)n(Cc3nc(-c4ccccc4)no3)c(=O)c3cc4c(cc32)OCO4)cc1 | -0.256%
CCOc1ccccc1NC(=O)C1CCCN(S(=O)(=O)c2cn(C)cn2)C1 (configuration not stated) | -2.08%
COCc1cc(C)nc(SCC(=O)Nc2cccc(C)c2)c1C#N | 1.7%
COc1ccc(Cn2ccc3nc(C)c(C(=O)Nc4ccc(C)c(F)c4)cc3c2=O)cc1 | 2.43%
Cc1cccc(NC(=O)N2CCCCCC2)c1C | 0.571%
CSCCC(NC(=O)COc1ccccc1)C(=O)OCC(=O)c1cc2ccccc2o1 (configuration not stated) | 5.5%
c1ccc(C[C@H]2CNCCN2CCC23CC4CC(CC(C4)C2)C3)cc1 | 39.5% (active)
CCOc1ccc(-n2c(SCC(=O)NCc3ccccc3)nc3n[nH]c(C)c3c2=N)cc1 | 1.25%
Cc1cccc(NC(=O)N2CCC(CN3CCc4ccccc4C3)CC2)c1C | 6.8%
CC1=C(c2ccc(C)cc2)S(=O)(=O)NC1=NCCCN1CCN(c2cc(C)ccc2C)CC1 | 6.19%
CN(C)c1ccc(C(=O)NCC(=O)OC(C(=O)Nc2cc(C(F)(F)F)ccc2Cl)c2ccccc2)cc1 (configuration not stated) | 1.69%
COc1cc(OC)c(N2CC(C(=O)Nc3cc(Cl)ccc3N3CCOCC3)CC2=O)cc1Cl (configuration not stated) | 6.25%
CSc1ccc(CCNC(=O)c2ccc3c(c2)nc2n3CCOC2)cc1 | 0.926%
CN(C)c1ccc(C(CNS(=O)(=O)c2cc(F)ccc2F)N2CCOCC2)cc1 (configuration not stated) | 5.52%
Cc1noc(C)c1-c1ccc2ncnc(NC(C)c3ccco3)c2c1 (configuration not stated) | -0.27%
CCOc1ccccc1CNC(=O)C1CCCN(S(=O)(=O)c2ccc3c(ccn3C)c2)C1 (configuration not stated) | 4.08%
Cc1ccccc1NC(=S)NC(=O)Cc1ccc(Cl)cc1 | 69.1% (active)
Cc1ccc(NC(=O)CCCNC(=O)c2ccc(Cl)cc2)cc1S(=O)(=O)N1CCOCC1 | 0.321%
Cc1cccc(NC(=O)c2ccc3nc(C(C)C)oc3c2)c1C | 2.14%
CN1CCN(CCCNC(=O)c2ccc(/C=C3\Oc4ccccc4N(Cc4ccc(Cl)cc4)C3=O)cc2)CC1 | 87.5% (active)
N#C/C=C(/c1ccc(F)cc1)N1CCOCC1 | 5.96%
